Screening results deposited in PubChem by National Center for Advancing Translational Sciences (NCATS).
DT40 TDP1 no CPT: qHTS for Inhibitors of human tyrosyl-DNA phosphodiesterase 1 (TDP1): qHTS in cells in absence of CPT; DT40 Tdp1-/- hTDP1 cells, no CPT, ATP luminescence, 48 h; Potency, µM (series often up to 46.2 µM), without a hit: at the top dose activity change, negative = growth inhibition, actives largely listed as inhibitors; actives 15% (n = 420,000); AID 686978, 2013; also: potency is read from the fitted curve at half-maximal effect; % is scaled to controls: 0 for no effect and ±100 for the full control effect; nearly all actives have a fitted effect of over 55% in size
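Stably hTDP1-transfected Tdp1-null chicken DT40 cells were treated with library compounds minus camptothecin and grown for at least 48 hr at 37 °C, after which cellular ATP was quantified by luminescence.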
uPA generation: qHTS for Inhibitors of Cell Surface uPA Generation. cell surface uPA generation assay, qHTS. Potency, µM (doses to about 38.3 µM), inactives show top-dose activity change, negative = inhibition, hits mostly inhibitors. actives 0.31% (n = 330,000). AID 540303, 2011; active = well fitted inhibition curve with a large enough effect; inconclusive = small, poorly fitted or top-dose-only effect; inactive = no such curve, though single readings can be large or run the other way; tested in mouse RAW 264.7 cells; also: potency is read from the fitted curve at half-maximal effect; % is scaled to controls: 0 for no effect and ±100 for the full control effect; nearly all actives have a fitted effect of over 55% in size
miR-21 act: qHTS Assay for Modulators of miRNAs and/orActivators of miR-21 | HeLa miR-21 FLuc reporter, luciferase, 48 h | Potency, µM (doses to about 38.3 µM), for the others: top-dose activity change, positive = activation, hits mostly activators | 340,000 tested, under 10 active | AID 2288, 2010;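 also: % of control where 0% means no effect; miR-21 action dims this reporter so a rising signal means less miR-21 action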
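Luminescence from a firefly luciferase reporter carrying a miR-21 binding site downstream, stably expressed under a CMV promoter in HeLa cells that make miR-21 endogenously, reports miRNA modulation after 48 h compound exposure up to approximately 40uM final.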
DT40 TDP1 CPT: qHTS for Inhibitors of human tyrosyl-DNA phosphodiesterase 1 (TDP1): qHTS in cells in presence of CPT; chicken DT40 Tdp1-/-;hTDP1 cells + 20 nM CPT, ATP luminescence, 48 h; Potency, µM (highest dose often 46.2 µM), for the others: at the top dose activity change, negative = growth inhibition, hits mostly inhibitors; actives 12% (n = 420,000); AID 686979, 2013; also: potency is read from the fitted curve at half-maximal effect; % is scaled to controls: 0 for no effect and ±100 for the full control effect; nearly all actives have a fitted effect of over 55% in size
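Cell growth measured by CellTiter-Glo luminescence after a minimum 48 h, 37 C compound exposure with 20 nM CPT in Tdp1-knockout DT40 cells stably expressing hTDP1, seeded 400/well; qHTS titration format.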
TDP1 block: qHTS Assay for Inhibitors of Tyrosyl-DNA Phosphodiesterase (TDP1) | Tyrosyl-DNA phosphodiesterase 1 (Homo sapiens), Q9NUW8 | recombinant TDP1, AlphaScreen DNA substrate cleavage | Potency, µM (top dose mostly 130 µM), inactives show at the highest dose activity change, negative = inhibition, actives largely listed as inhibitors | actives 0.28% (n = 350,000); also: potency is read from the fitted curve at half-maximal effect; % is scaled to controls: 0 for no effect and ±100 for the full control effect; nearly all actives have a fitted effect of over 40% in size
Target sequence (Q9NUW8 whole entry, looked up): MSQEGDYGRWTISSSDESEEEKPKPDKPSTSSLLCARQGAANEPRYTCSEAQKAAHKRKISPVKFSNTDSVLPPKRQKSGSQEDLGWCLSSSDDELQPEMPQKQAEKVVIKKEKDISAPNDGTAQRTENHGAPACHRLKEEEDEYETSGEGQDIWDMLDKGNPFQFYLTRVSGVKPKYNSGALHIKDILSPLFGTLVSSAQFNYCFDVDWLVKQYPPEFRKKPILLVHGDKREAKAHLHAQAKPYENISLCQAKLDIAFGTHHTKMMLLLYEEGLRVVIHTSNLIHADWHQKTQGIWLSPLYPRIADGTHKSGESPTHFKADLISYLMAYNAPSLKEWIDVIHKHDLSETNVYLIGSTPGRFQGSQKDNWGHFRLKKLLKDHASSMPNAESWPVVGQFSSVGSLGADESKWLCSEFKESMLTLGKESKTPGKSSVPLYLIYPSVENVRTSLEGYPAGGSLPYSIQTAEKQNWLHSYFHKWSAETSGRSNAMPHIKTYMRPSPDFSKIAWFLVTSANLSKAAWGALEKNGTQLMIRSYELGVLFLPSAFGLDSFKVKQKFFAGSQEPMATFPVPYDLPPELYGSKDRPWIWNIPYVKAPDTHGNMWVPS
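Enzyme-compound mixtures sat 15 min at room temperature, followed by a 5 min reaction with 15 nM final substrate and 10 min with AlphaScreen beads. Recombinant human Tdp1 was used at 1 nM final.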
* marks the source's active call; other numbers are inactive results; ? = inconclusive; . = not tested or not shown; ! = not active in a repeat; [ ] = another dose, or the depositor's remark. Most compounds without a hit are left out; they make up all but 16% or so of the library. Unless noted, calls follow the shape of the dose curve; as a rule, active = well fitted curve in the direction sought with a large enough effect; inconclusive = small, poorly fitted or top-dose-only effect, or another doubt; inactive = no such curve, though single readings can be large; an effect the other way counts as inactive or inconclusive.

SMILES | DT40 TDP1 no CPT | uPA generation | miR-21 act | DT40 TDP1 CPT | TDP1 block
Cc1ccc(/C=C/C(=O)C2C(=O)c3ccccc3C2=O)cc1 | ? | ? | -5% | 16µM* | 8%
Cc1ccc2c(C)c3ccc4ccccc4c3c[n+]2c1 | 4.6µM* | -10% | . | 3.7µM* | .
CC(=O)c1c(O)c(C)c(O)c2c1OC1=Cc3c(c(C)nn3-c3ccccc3)C(=O)C12C (stereo unspecified) | 16µM* | . | . | 23µM* | .
CCCCn1c(=O)c(C(=O)Nc2ncccc2C)c(O)c2ccccc21 | ? | -13% | 18% | ? | .
C[N+]1([O-])CCC[C@@H]1c1cccnc1 (stereo partly specified) | -19% | . | . | 3% | 7%
COc1ccccc1C1c2[nH]c3ccccc3c2C[C@H]2C(=O)N(C3CCN(Cc4ccccc4)CC3)CC(=O)N12 (stereo partly specified) | 9.2µM* | ? | 20% | ? | .
Cc1cccc(N2C(=O)NC(=O)/C(=C\C=C\c3ccco3)C2=O)c1 | 8.2µM* | 10µM* | 12% | 2.9µM* | -4%
CCCC[N+]12CCC(CC1)C(C(O)(c1ccccc1)c1ccccc1)C2 (stereo unspecified) | -25% | -2% | 3% | 7% | 2%
CCOC(=O)c1c(NS(=O)(=O)c2ccccc2)n(CCCOC)c2nc3ccccc3nc12 | ? | -1% | 11% | ? | -4%
CC1(C)Cc2c(sc3nc(-c4cccs4)n(N)c(=O)c23)CO1 | 23µM* | ? | 15% | 16µM* | -6%
O=C1NC(=O)C(Sc2ccccc2[N+](=O)[O-])C(=O)N1 | ? | 6% | -5% | ? | 14%
O=Cc1ccc2c(c1)OCO2 | . | . | . | . | 18%
CCCCCCCCCCCOC(=O)c1ccccc1C(=O)OCCCCCCCCCCC | . | . | . | . | 3%
Cc1ccc(-n2ncc(C(=O)N3CCN(c4ccc(Cl)cc4)CC3)c2C2CCN(C(=O)OC(C)(C)C)CC2)c(C)c1 | 12µM* | . | 9% | ? | -3%
C[C@H](CO)N1C[C@H](C)[C@@H](CN(C)C(=O)Oc2ccc3ccccc3c2)OCc2cnnn2CCCC1=O | ? | . | . | -28% | .
COc1cccc(NC(=O)C2CCN(c3nnc(C)c4c(C)n(-c5ccccc5)nc34)CC2)c1 | 23µM* | . | 14% | ? | 6%
CN1CCN(Cc2nc3ccccc3c(=O)[nH]2)CC1 | -7% | . | -3% | -28% | 2%
CCOC(=O)[C@]12Cc3cc4c(cc3[C@H]1N(Cc1ccccc1)C(=O)c1ccccc12)OCO4 | 15µM* | 13µM* | . | ? | .
Cn1cc(/C=C2\C(=O)NC(=O)N(c3ccccc3)C2=O)c2ccccc21 | -11% | -7% | 2% | -28% | .
Cn1cc[n+](C)c1P(=S)(c1ccccc1)c1ccccc1 | 21µM* | 1% | 4% | 10µM* | -5%
Cn1c(=O)c2c(nc(-c3ccc(N(CCCl)CCCl)cc3)n2C)n(C)c1=O | 26µM* | -4% | . | 15µM* | .
CCOP(=S)(OCC)SCSc1ccc(Cl)cc1 | -7% | . | . | -10% | 3%
CC(=O)OC1=CC[C@H]2[C@@H]3CC[C@H]4C[C@H](OC(C)=O)[C@@H](OC(C)=O)C[C@]4(C)[C@H]3CC[C@]12C | 12µM* | 18% | . | 15µM* | .
COc1ccc(-n2ncc(C(=O)N3CCN(c4cc(C)ccc4C)CC3)c2C2CCN(C(=O)OC(C)(C)C)CC2)cc1 | 15µM* | . | -4% | 21µM* | 4%
Cn1c(=O)c2c(ncn2CC(=O)Nc2nc(-c3ccccc3Cl)cs2)n(C)c1=O | -18% | . | 6% | ? | 6%
SMILES | DT40 TDP1 no CPT | uPA generation | miR-21 act | DT40 TDP1 CPT | TDP1 block
CC(=O)c1ccc2c(c1)C1C(Cl)C(Sc3ccccc3[N+](=O)[O-])CC1C(c1ccccc1)N2 (stereo unspecified) | 15µM* | 1% | -1% | 12µM* | 8%
O=C1CC[C@]2(O)[C@H]3Cc4ccc(O)c5c4[C@@]2(CCN3CC2CC2)[C@@H]1O5 | . | . | . | . | 3%[56.1 µM]
CC(C)(C)OOC(=O)c1ccccc1 | . | . | . | . | 18%
CCOc1cc2c(cc1OCC)-n1cccc1C(c1ccc(OC)cc1)NC2 (stereo unspecified) | 18µM* | -6% | 10% | ? | .
C[C@H](CO)N1C[C@H](C)[C@@H](CN(C)Cc2ccccc2)Oc2c(NC(=O)c3ccncc3)cccc2C1=O | 23µM* | 14% | . | ? | 6%
CC(C)c1nn2c(=O)cc(COC(=O)Cc3ccccc3)nc2s1 | -5% | . | -2% | -8% | 7%
Cc1c(O)cccc1C(=O)N[C@@H](CSc1ccccc1)[C@H](O)CN1C[C@H]2CCCC[C@H]2C[C@H]1C(=O)NC(C)(C)C | 23µM*! | ? | ? | 9.2µM*! | 6%
O=c1cc(CNc2cc(C(F)(F)F)cc(C(F)(F)F)c2)nc2sccn12 | ? | ? | 18% | ? | -3%
CC(C)CN1CCC2(CC1)CCN(S(C)(=O)=O)CC2 | 9% | . | . | ? | .
Cc1ccc2c(c1)CC1(CN2C)C(=O)NC(=O)N(C(C)C)C1=O (stereo unspecified) | ? | -6% | -7% | 18µM* | 1%
CN1CCN(c2ccccc2N)CC1 | 10% | 8% | 4% | -1% | 8%
Cc1cc(Cl)ccc1O | . | . | . | . | 5%
O=P(O)(O)c1ccccc1OCCOCCOCCOCCOc1ccccc1P(=O)(O)O | 7% | 5% | -42% | -10% | 5%
CN1CC[C@@]2(CCCN(C(=O)c3csnn3)C2)C1 | -14% | . | . | 2% | .
COc1ccc(CCNC(=O)CCc2c(C)nc3c(-c4ccc(F)cc4)c(C)nn3c2C)cc1OC | 12µM* | . | -1% | 8.2µM* | 7%
CC1(C)CCCN1CCC(C(N)=O)(c1ccccc1)c1ccccc1 | -10% | 1% | . | -8% | .
Cc1ccc(NC(=O)Cn2c(=O)oc3cc(S(=O)(=O)N4CCCCCC4)ccc32)cc1Cl | 21µM* | . | -8% | 12µM* | -5%
CCCCCc1cc(O)c2c(c1)OC(C)(C)[C@@H]1CCC(C)=C[C@@H]21 | ? | . | . | 21µM* | .
O=C1NC(=O)C(=Cc2coc3ccc(O)cc3c2=O)C(=O)N1 | 21µM* | -18% | -1% | 16µM* | .
C=CCn1c(O)c(C(C)=NCCC(c2ccccc2)c2ccccc2)c(=O)[nH]c1=O | 16µM* | 2% | -11% | 21µM* | 0%
CCc1ccc(C(=O)NN(C(=O)c2cc(C)cc(C)c2)C(C)(C)C)cc1 | . | . | . | . | 7%
